# Screen size: about 200,000 compounds; about 18,000 (9%) were called active. Only a selection was taken, and actives are over-represented in it overall. A number with no mark means an inactive call. Rule as the data show it: active = inhibition above about 50%; inactive = the rest.
# Assay: Leishmania major promastigote growth inhibition, primary screen (AID 1063);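 also: promastigotes grown with compound for 44 hours at 28 °C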
# Details: Leishmania major promastigotes, resazurin fluorescence viability; at 10 µM; active compounds read high
row,SMILES,inhibition
1,CC(=O)Nc1ccc(S(=O)(=O)N(C)c2ccc(OCC(=O)OCC(=O)N3CCCCC3)cc2)cc1,-6.69%
2,O=C(Nc1ccc(N2CCN(C(=O)C3CC3)CC2)cc1)c1cccs1,-2.42%
3,O=[N+]([O-])c1cccc(Nc2c3ccccc3nc3ccccc23)c1,69.1% (active)
4,O=C(Cn1cc(/C=N/NC(=O)c2cccc(C(F)(F)F)c2)c2ccccc21)Nc1ccc(F)cc1,6.06%
5,CC1(C)C2CC=C(/C=N/NC(=O)c3ccc(Cl)cc3)C1C2 (stereo unspecified),96% (active)
6,N#Cc1ccc(C(=O)Nc2cccc3cccnc23)c(F)c1,-0.23%
7,O=C(CC1C(=O)NCCN1Cc1ccc(-c2ccccc2)cc1)NCC1CCOCC1 (stereo unspecified),2.89%
8,COc1ccc(NC(=O)C(C)SCc2ccccc2)cc1 (stereo unspecified),-8.12%
9,N/C(=N\OC(=O)N1c2ccccc2Sc2ccccc21)c1ccc(Br)cc1,26%
10,C[C@@H](C(=O)N1CCNCC1)n1cc(CCC(=O)O)nn1,-3.38%
11,Cc1ccc(-n2[nH]c(C)c(/C=N/NC(=O)c3cccc([N+](=O)[O-])c3)c2=O)cc1C,96.9% (active)
12,S=C(NN=C1CCN(Cc2ccccc2)CC1)NC1CCCCC1,-4.71%
13,COc1cccc(CC2(CO)CCN(Cc3cnc(-c4cccc(C)c4)nc3)CC2)c1,4.89%
14,CC(C)CCN1CCN(Cc2ccc(C(F)(F)F)cc2)CC1CCO (stereo unspecified),87.1% (active)
15,Cn1ncc2c(NNC(=O)Cc3cccc4ccccc34)ncnc21,61.6% (active)
16,C/C(=N\NC(=O)C(N)=O)c1ccc2c(c1)OCCO2,-3.07%
17,Cn1c(=O)c2c(nc(N3CCCCCC3)n2CC(O)COc2ccc(Cl)cc2)n(C)c1=O (stereo unspecified),56.5% (active)
18,O=C(COC(=O)c1ccc(Cl)nc1)NCc1cccs1,-8.06%
19,CN(CCc1cnn(C)c1)Cc1cn(C)nc1-c1ccccc1F,-3.32%
20,O=C(CN1C(=O)/C(=C\c2ccc(C(F)(F)F)cc2)Sc2ccccc21)NCc1ccco1,95.1% (active)
21,O=C(NC(Nc1nc2ccc([N+](=O)[O-])cc2s1)(C(F)(F)F)C(F)(F)F)c1ccccc1,100% (active)
22,CCN(CCn1cccn1)Cc1cn[nH]c1-c1ccc(OC)cc1F,2.85%
23,Cc1cc(CNCc2c(C(=O)N(C)Cc3ccccc3)nc3ccccn23)nn1C,0.26%
24,O=C1c2ccccc2NC(c2ccccc2O)N1NS(=O)(=O)c1ccccc1 (stereo unspecified),7.23%

row,SMILES,inhibition
1,COc1cc(NC(=S)NCc2ccco2)c(OC)cc1Cl,7.75%
2,CCC(C(=O)Nc1ccc2c(c1)OCCO2)c1ccccc1 (stereo unspecified),4.21%
3,COC(=O)CN1C(=O)N/C(=C/c2ccc(OC)c(C)c2OC)C1=O,-9.01%
4,O=C(CSc1ccccc1)Nc1cc(Cl)ccc1Oc1ccccc1,14.8%
5,CCOC(=O)CSc1nc2ccc(C)cc2[nH]1,-4.89%
6,CC(=O)c1cc(C#N)c(N2CCCCC2)nc1C,-3.09%
7,Cc1cc(C)c2[nH]c(=O)c(CN(Cc3ccccc3)C(=S)NCCCN(C)C)cc2c1,100% (active)
8,CC1(C)CN(c2ccc(-c3ccnc4ncnn34)cc2)C1=O,8.31%
9,Cc1ccccc1-c1nc(C#N)c(NCc2ccco2)o1,-3.77%
10,CCCCN(CC(=O)NC(C)(C)C)C(=O)C(=O)Nc1ccc2c(c1)OCCO2,-6.64%
11,CCOC(=O)c1ccc(NC(=O)CSc2nnc(COc3ccccc3OC)n2C)cc1,89% (active)
12,CCCCN(C)CCNC(=O)CSCc1ccc(C)cc1,35.7%
13,O=C(c1cccs1)N1CCN(C(=O)N2CCOCC2)CC1,-6.96%
14,O=C(c1ccncc1)c1ccc([N+](=O)[O-])cc1,5.83%
15,Cc1c(C(=O)Nc2cccc(-c3nnc4n3CCCCC4)c2)oc2ccccc12,27.1%
16,Cc1ccccc1NC(=S)NNC(=O)c1cccc(Br)c1,-0.99%
17,NC(=O)COc1ccc(NC(=O)c2ccccc2-c2ccccc2)cc1,10.2%
18,Cc1ccc(-c2noc(CSc3nnnn3-c3ccccc3)n2)cc1,7.86%
19,O=C(CCc1ccccc1)NNC(=O)c1ccc(Br)cc1,-3.53%
20,CC1=C(C(=O)N(C)C)C(c2ccccc2OC(F)F)NC(=O)N1 (stereo unspecified),-4.21%
21,CC(=O)C1C(c2ccc(Cl)cc2)c2c(n[nH]c2C)CC1(C)O (stereo unspecified),-0.37%
22,COc1cc(/C=N/n2c(C)n[nH]c2=S)ccc1OCc1ccccc1,36.4%
23,O=C(NCc1cccnc1)c1nc(-c2cccs2)no1,4.89%
24,Cc1nc([N+](=O)[O-])cn1CC(=O)Nc1ccc2c(c1)OCO2,-4.99%

row,SMILES,inhibition
1,COc1ccc(NC(=S)NCc2cccs2)c(OC)c1,53.3% (active)
2,CCc1ccccc1NC(=O)CSc1nnc(-c2ccncc2)o1,-6.71%
3,COc1ccc(C[C@H]2CN3C(=NC[C@H]3C)N2CCNC(=O)CCC2CCCCC2)cc1,31.8%
4,Cc1cc([N+](=O)[O-])c(-c2ccc(/C=N/n3cnnc3)o2)cc1Cl,2.86%
5,O=c1cnnc(Nc2ccccc2F)[nH]1,-2.35%
6,Cc1cc(C)c(NC(=O)c2oc3ccccc3c2COc2ccccc2)c(C)c1,62.7% (active)
7,O=C(CN1CCN(c2ccccc2F)CC1)c1ccc2c(c1)OCO2,8.93%
8,CCCOc1ccc(NC(=O)CC2C(=O)N(C)C(=S)N2Cc2ccc3c(c2)OCO3)cc1 (stereo unspecified),3.31%
9,O=C(C1CCN(S(=O)(=O)c2cccs2)CC1)N1CCCCCC1,-2.87%
10,CCOC(=O)c1oc2ccccc2c1NC(=O)c1cccs1,-2.52%
11,COc1ccc(NC(C(=O)Nc2cccc(C(C)=O)c2)c2ccccc2)cc1 (stereo unspecified),94.4% (active)
12,O=C(NCCCNc1ccc([N+](=O)[O-])cc1Cl)c1ccccc1F,11.1%
13,COc1cccc(NC(=S)NCCCN2CCOCC2)c1,1.1%
14,O=c1[nH]c(CN2CCN(S(=O)(=O)c3ccc4c(c3)OCCO4)CC2)nc2sc3c(c12)CCCC3,26.5%
15,O=C(NCCc1ccccc1)/C(=C\c1ccc([N+](=O)[O-])cc1)NC(=O)c1ccccc1,-2.32%
16,CC1CCCN(CC(O)COc2ccc3c(c2)OCO3)C1 (stereo unspecified),54.4% (active)
17,Cc1ccc(S(=O)(=O)N2CCN(Cc3cccc(C)c3O)CC2)cc1,-1.84%
18,CN1CCN(c2nc(Nc3ccc(O)cc3)nc3ccccc23)CC1,99.9% (active)
19,COc1ccc(NC(=S)SC)cc1OC,80.4% (active)
20,CC(C)Oc1ccc(CCc2nnc(SCC(=O)O)n2-c2ccccc2)cc1,-8.77%
21,Cn1nnnc1SCC(=O)NNC(=O)c1ccc(Br)cc1,-7.24%
22,CN1CCN(C(=O)CCc2nc(-c3ccc(Cl)cc3)no2)CC1,-4.14%
23,CC(=O)NC1C(Oc2ccc(C=O)cc2)OC(COC(C)=O)C(OC(C)=O)C1OC(C)=O (stereo unspecified),-1.48%
24,O=c1c(Cl)c(NC2CC2)cnn1-c1ccccc1,-1.71%

row,SMILES,inhibition
1,Cc1ccc2[nH]c(=O)c(CC=C(Cl)Cl)c(C)c2c1,5.81%
2,CCCCOc1ccc(C(=O)NN2CCN(C)CC2)cc1,-6.12%
3,CCCCN(CC)CCCNC(=O)c1ccc(CSc2nc3ccncc3[nH]2)cc1,-5.43%
4,COc1cc([N+](=O)[O-])ccc1NC(=O)CN1CCCC1,-4.3%
5,COc1cc(SC)ccc1C(=O)NCCOc1ccccc1Cl,1.79%
6,Cc1cccc(OCC(O)Cn2c(=N)n(CCN3CCOCC3)c3ccccc32)c1 (stereo unspecified),10.1%
7,Clc1cccc(CN2COc3c(cc(Cl)c4cccnc34)C2)c1,101% (active)
8,O=C(Nc1ccc(Br)cn1)c1ccc([N+](=O)[O-])o1,100% (active)
9,Cn1cc([N+](=O)[O-])c(C(=O)Nc2cnn(Cc3ccc(F)cc3)c2)n1,98.6% (active)
10,CCOC(=O)c1cnc2c(c(C)nn2CC)c1Cl,6%
11,O=C(Nc1cccc(NC(=O)N2CCN(c3ccccc3)CC2)c1)N1CCN(c2ccccc2)CC1,35.8%
12,CCOc1cc(N2CCOCC2)c(OCC)cc1NC(=O)COc1cccc2cccnc12,100% (active)
13,S=C(NCC1CCCO1)N1CCN(c2ccc(Cl)c(Cl)c2)CC1 (stereo unspecified),17.8%
14,Cc1cnc(NC(=O)CSc2nnc(-c3ccccc3)n2Cc2ccccc2)s1,12.5%
15,COc1ccc(OC)c(NC(=O)CCN2CCC(C)CC2)c1,1.65%
16,CCS(=O)(=O)c1ccc(C(=O)NC)c(Cl)c1Cl,2.32%
17,CC[N+]1(CC)CC2=Cc3ccccc3CC2C1 (stereo unspecified),-4.49%
18,CC(NC(=S)NC1CCCCC1)C(c1ccccc1)N1CCOCC1 (stereo unspecified),1.15%
19,Cn1cnnc1Sc1ccc(S(C)(=O)=O)cc1[N+](=O)[O-],-6.44%
20,CCC(C)(C)NC(=O)C1c2ccccc2Oc2ccccc21,1.22%
21,CC(C)(C)c1ccc(C(=O)NCCC(=O)NCc2ccco2)cc1,-5.5%
22,CCN1CC(CN(C)Cc2nc(-c3ccc(Cl)cc3)no2)CC1=O (stereo unspecified),-8.19%
23,Cc1cccc(NC(=S)NCCc2ccc(F)cc2)c1C,28.5%
24,O=c1[nH]n2c(-c3ccccc3)nc(O)c2c2ccccc12,-6.91%

# Reference: PubChem BioAssay AID1063 (University of Pittsburgh Molecular Library Screening Center, 2008)
